Measurements taken from PubChem BioAssay AID651548 (Broad Institute, 2012).
Values joined by “and” are separate entries in the source; they are usually repeats but may differ in a detail not shown here. Equal values may be shown once. Screen size: about 57,000 compounds; about 200 (0.35%) were called active.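 Rule for the calls: active = mean inhibition of replicates at least 50% and every single replicate also reaching 50%; inconclusive = mean inhibition at least 50% but some replicate falls below 50%; inactive = mean inhibition under 50%.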 The entries come from a sample that favours actives as a whole.

molecular target: Histone-lysine N-methyltransferase EZH2 (Homo sapiens) (UniProt Q15910); test: inhibition of PRC2 H3K27 methylation – biochemical, DELFIA time-resolved fluorescence, single point, primary screen (AID 651548); conditions: DELFIA TRF, 1 h, at 12.5 µM, stronger effect = higher value;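 note: dimethyl H3K27 on biotinylated H3 21-44 peptide detected by antibody; plate controls were median neutral control wells for no effect and median positive control wells for full effect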
Sequence (Q15910 whole entry, looked up): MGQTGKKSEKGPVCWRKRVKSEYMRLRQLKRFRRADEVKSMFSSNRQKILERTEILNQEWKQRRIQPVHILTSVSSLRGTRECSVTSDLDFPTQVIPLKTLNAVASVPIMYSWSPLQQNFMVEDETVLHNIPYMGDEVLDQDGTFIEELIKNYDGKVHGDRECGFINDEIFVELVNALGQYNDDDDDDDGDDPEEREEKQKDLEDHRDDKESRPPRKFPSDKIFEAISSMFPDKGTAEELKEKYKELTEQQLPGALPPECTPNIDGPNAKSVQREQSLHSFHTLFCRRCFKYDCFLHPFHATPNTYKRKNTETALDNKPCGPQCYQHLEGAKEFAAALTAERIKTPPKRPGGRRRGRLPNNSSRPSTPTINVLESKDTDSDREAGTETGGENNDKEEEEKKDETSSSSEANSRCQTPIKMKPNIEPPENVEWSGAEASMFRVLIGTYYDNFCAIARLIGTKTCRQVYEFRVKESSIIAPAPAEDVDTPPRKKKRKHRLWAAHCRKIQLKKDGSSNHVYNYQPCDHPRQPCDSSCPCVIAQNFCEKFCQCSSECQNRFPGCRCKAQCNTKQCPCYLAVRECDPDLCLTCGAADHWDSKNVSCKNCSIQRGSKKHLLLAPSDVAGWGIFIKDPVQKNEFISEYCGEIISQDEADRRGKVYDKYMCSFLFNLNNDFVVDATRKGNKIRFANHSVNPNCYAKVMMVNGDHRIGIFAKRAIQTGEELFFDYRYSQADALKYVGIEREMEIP

inhibition, active:
O=C(CCCCCCC(=O)Nc1ccccc1O)N/N=C/c1ccc(Oc2ccccc2)cc1 60.3%, C[C@@H]1CN([C@H](C)CO)S(=O)(=O)c2ccc(C#CCC3CCCC3)cc2O[C@H]1CN(C)Cc1ccc(C(=O)O)cc1 58.1%, CC1=CCC(C(C)(C)O[C@@H]2O[C@H](COC(=O)c3cc(O)c(O)c(O)c3)[C@@H](O)[C@H](O)[C@H]2O)CC1 (some centres undefined) 91.8%

inhibition, inactive:
Cc1ccc(S(=O)(=O)N[C@@H]2CC[C@H](CCn3cc(-c4cccc(F)c4)nn3)O[C@@H]2CO)cc1 -11.1%, CCCN(C)C[C@H]1OCCCC[C@H](C)Oc2ccc(NS(=O)(=O)c3ccc(C)cc3)cc2C(=O)N([C@@H](C)CO)C[C@H]1C -43.7%, O=C(C[C@H]1C[C@@H]2c3cc(NC(=O)C4CCC4)ccc3O[C@@H]2[C@@H](CO)O1)NCCN1CCCCC1 1.25%, CO[C@H]1CN(C)C(=O)c2ccc(NS(C)(=O)=O)cc2OC[C@@H](C)N(Cc2ccccc2)C[C@H]1C 27.6%, C[C@@H]1CN([C@@H](C)CO)C(=O)c2cc(C#CC3CCCCC3)cnc2O[C@@H]1CN(C)Cc1cncnc1 -2.95%, O=C(C[C@H]1CC[C@H](NC(=O)Nc2ccccc2F)[C@@H](CO)O1)NCc1ccccc1 4.86%, O=C(C[C@@H]1C=C[C@@H](NS(=O)(=O)c2ccc(F)cc2)[C@@H](CO)O1)NCCN1CCCCC1 7.22%, CCCN(C)C[C@H]1OCCCC[C@@H](C)Oc2ccc(NC(=O)Nc3ccc(F)cc3)cc2C(=O)N([C@@H](C)CO)C[C@H]1C 18.6%, COc1cccc(NC(=O)N[C@H]2C=C[C@@H](CC(=O)Nc3ccc(-c4ccccc4)cc3)O[C@@H]2CO)c1 -1.25%, COc1cccc(S(=O)(=O)N[C@H]2C=C[C@H](CC(=O)NCc3ccc(Cl)cc3)O[C@@H]2CO)c1 7.24%, COCC#Cc1ccc2c(c1)O[C@H](CN(C)C(=O)CN(C)C)[C@@H](C)CN([C@H](C)CO)S2(=O)=O -3.07%, COc1ccc(C(=O)Nc2ccc3c(c2)OC[C@H](C)N(C(C)=O)C[C@@H](C)[C@@H](OC)CN(C)C3=O)cc1 -11.8%, CCC(=O)N(C)C[C@H]1Oc2cc(C#CC3CC3)ccc2S(=O)(=O)N([C@H](C)CO)C[C@H]1C -6.49%, CC(C)NC(=O)N[C@@H]1CC[C@H](CC(=O)NC2Cc3ccccc3C2)O[C@H]1CO -19.2%, CC(C)NC(=O)N[C@@H]1CC[C@H](CCn2cc(-c3ccccc3)nn2)O[C@H]1CO 6.84%, CCCNC(=O)N(C)C[C@H]1Oc2cc(-c3ccncc3)ccc2S(=O)(=O)N([C@H](C)CO)C[C@@H]1C 2.1%, COc1cccc(C(=O)Nc2ccc3c(c2)OC[C@H](C)N(C(C)=O)C[C@@H](C)[C@@H](OC)CN(C)C3=O)c1 6.08%, C/C=C/c1ccc2c(c1)O[C@@H](CN(C)C(=O)NC1CCCC1)[C@@H](C)CN([C@H](C)CO)S2(=O)=O 10.7%, CN(C)CCCSc1ccccc1NC(=O)/C=C/c1ccccc1 7.12% and -8.56%, CO[C@H]1CN(C)C(=O)c2cc(NC(=O)NC(C)C)ccc2OC[C@@H](C)NC[C@@H]1C 4.41%, CCCN(C)C[C@H]1Oc2cc(C#CCC3CCCC3)ccc2S(=O)(=O)N([C@@H](C)CO)C[C@@H]1C 10.9%, C[C@@H]1CN([C@@H](C)CO)S(=O)(=O)c2ccc(C3=CCCCC3)cc2O[C@@H]1CN(C)C(=O)CN(C)C -15.1%, O=C(Nc1ccccc1)N[C@@H]1CC[C@H](CCn2cc(C3(O)CCCC3)nn2)O[C@@H]1CO -9.38%, COc1cccc(NC(=O)Nc2ccc3c(c2)C(=O)N(C)C[C@@H](OC)[C@H](C)CN(CC2CC2)[C@H](C)CO3)c1 -8.45%, O=C(NCC[C@H]1CC[C@@H](NC(=O)c2ccncc2)[C@@H](CO)O1)Nc1ccc(Cl)cc1 1.17%, CO[C@H]1CN(C)C(=O)c2ccc(NC(=O)c3cnccn3)cc2OC[C@@H](C)N(C(C)=O)C[C@H]1C 7.05%, C[C@@H](NC(=O)C[C@@H]1CC[C@H](NC(=O)Cc2ccccn2)[C@H](CO)O1)c1ccccc1 5.38%, O=C(Nc1ccccc1)Nc1ccc2c(c1)[C@@H]1C[C@@H](CC(=O)N3CCCCC3)O[C@H](CO)[C@@H]1O2 -1.6%, O=C(C[C@@H]1C=C[C@H](NC(=O)Nc2ccc(C(F)(F)F)cc2)[C@H](CO)O1)NCc1cccc(F)c1 -12.8%, O=C(C[C@@H]1C[C@@H]2c3cc(NC(=O)Nc4ccccc4F)ccc3O[C@@H]2[C@@H](CO)O1)NCCc1ccccc1 -11.7%, CC(C)NC(=O)N(C)C[C@H]1Oc2ncc(-c3ccccc3F)cc2C(=O)N([C@@H](C)CO)C[C@@H]1C -0.301%, CO[C@@H]1CN(C)C(=O)c2cc(NC(=O)c3ccccc3F)ccc2OC[C@H](C)N(C(C)=O)C[C@@H]1C -5.74%, CO[C@@H]1CN(C)C(=O)c2cc(NS(=O)(=O)c3ccc(Cl)cc3)ccc2OC[C@H](C)NC[C@@H]1C 3.36%, O=C(C[C@@H]1C[C@@H]2c3cc(NS(=O)(=O)c4ccc(F)cc4)ccc3O[C@@H]2[C@H](CO)O1)NCc1cc(F)ccc1F 17%, COc1ccccc1CNC(=O)C[C@H]1C[C@H]2c3cc(NS(=O)(=O)c4ccc(F)cc4)ccc3O[C@H]2[C@@H](CO)O1 -7.14%, O=C(C[C@@H]1CC[C@@H](NC(=O)c2ccc3c(c2)OCO3)[C@H](CO)O1)NCc1ccc(Cl)cc1 11.8%, C[C@H](NC(=O)C[C@H]1C=C[C@@H](NC(=O)C2CCOCC2)[C@@H](CO)O1)c1ccccc1 3.06%, O=C(CN1CCOCC1)N[C@@H]1CC[C@@H](CCn2cc(C3CCCCC3)nn2)O[C@@H]1CO 3.73%, CCC(=O)Nc1ccc2c(c1)OC[C@@H](C)N(Cc1cncnc1)C[C@H](C)[C@@H](OC)CN(C)C2=O -1.64%, O=C(O)CCCc1ccccc1 -7.51%, CCC(=O)Nc1ccc2c(c1)OC[C@H](C)N(CC1CCCCC1)C[C@@H](C)[C@H](OC)CN(C)C2=O -10.4%, C[C@@H]1CN([C@H](C)CO)S(=O)(=O)c2ccc(C#CCN(C)C)cc2O[C@@H]1CN(C)C(=O)C1CCCCC1 1.46%, O=C(CCN1CCCCC1)N[C@H]1CC[C@H](CCNS(=O)(=O)c2ccc(F)cc2)O[C@@H]1CO 4.74%, O=C(CCCCCCC(=O)Nc1ccccc1O)N/N=C/c1ccc(C(F)(F)F)cc1 -17.5%, C[C@@H]1CN([C@@H](C)CO)C(=O)c2cc(Br)cnc2O[C@H]1CN(C)Cc1ccc(-c2ccccc2)cc1 32.3%, O=C(Nc1ccccc1F)N[C@@H]1C=C[C@H](CC(=O)N2CCCCC2)O[C@@H]1CO -6.07%, CCC(=O)N1C[C@@H](C)[C@H](OC)CN(C)C(=O)c2ccc(NC(=O)c3cc(C)on3)cc2OC[C@H]1C 7.38%, CC(C)NC(=O)N[C@@H]1C=C[C@@H](CC(=O)N2CCCCC2)O[C@@H]1CO 7.89%, O=C(C[C@@H]1CC[C@H](NC(=O)Nc2ccc(F)cc2)[C@H](CO)O1)NCc1ccccn1 -0.96%, O=C(Nc1ccccc1)N[C@H]1CC[C@H](CCNC(=O)c2ccccc2F)O[C@H]1CO -1.66%, O=C(N[C@@H]1CC[C@@H](CC(=O)N2CCc3ccccc3C2)O[C@@H]1CO)C1CCOCC1 -3.58%, CCCNC(=O)C[C@H]1C[C@@H]2c3cc(NC(=O)NC4CCCC4)ccc3O[C@@H]2[C@@H](CO)O1 5.85%, C[C@@H]1CN([C@@H](C)CO)S(=O)(=O)c2ccc(-c3ccc(C#N)cc3)cc2O[C@H]1CN(C)Cc1ccccn1 5.38%, CO[C@@H]1CN(C)C(=O)c2cc(NC(=O)NC3CCCCC3)ccc2OC[C@@H](C)N(C(C)=O)C[C@H]1C 0.307%, CCC(=O)N1C[C@H](C)[C@H](OC)CN(C)C(=O)c2ccc(NC(=O)c3cnccn3)cc2OC[C@@H]1C 10.3%, CCCNC(=O)Nc1ccc2c(c1)OC[C@H](C)N(Cc1ccccc1)C[C@H](C)[C@H](OC)CN(C)C2=O -21.6%, CO[C@H]1CN(C)C(=O)c2ccc(NC(C)=O)cc2OC[C@@H](C)NC[C@H]1C -8.55%, COc1cccc(S(=O)(=O)N[C@@H]2C=C[C@H](CC(=O)NC3CCC3)O[C@H]2CO)c1 4.61%, CC(C)NC(=O)N(C)C[C@@H]1Oc2cc(C#C[C@H](C)O)ccc2S(=O)(=O)N([C@@H](C)CO)C[C@H]1C 8.88%, Cc1ccccc1S(=O)(=O)NCC[C@@H]1CC[C@@H](NS(=O)(=O)c2ccccc2C)[C@@H](CO)O1 6.69%, COc1cccc(NC(=O)N[C@@H]2C=C[C@H](CC(=O)NCc3ccccn3)O[C@H]2CO)c1 -2.05%
